The campaign covered roughly 53,000 sequences. About 3,700 (7%) were called active.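 Rule for the calls: active = gene knockdowns whose robust z-score for IL-1 alpha signal is at least 2 or at most -2, so actives lie on both sides; inactive = the rest.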 Many of the other results were omitted from the sample, so actives are more common in it than they were.

This assay is described as follows: Components of the Cytosolic LPS Sensing Pathway: Gene Identification via Genome-wide siRNA Screen. The conditions noted are these: RAW264.7 macrophages, IL-1a HTRF, actives lie on both sides, screened at 100 nM (by protocol), cells primed 5 h with Pam3CSK4 first. From the text: Non-canonical inflammasome activation by cytosolic LPS is a critical component of the host response to Gram-negative bacterial infection, however we lack a comprehensive understanding of the cellular processes that control this pathway. Here we describe a genome-wide siRNA screen to identify genes regulating the mouse macrophage IL-1 alpha response to cytosolic LPS.
RAW264.7 cells were maintained in complete DMEM media, comprising DMEM with 4.5 g/L glucose, 10% FBS (Gemini Bio-Products, West Sacramento, CA), 2 mM Glutamine (Lonza) and 20 mM HEPES (Lonza), hereafter complete DMEM.
The RNAi screen was conducted in 384-well format using the Ambion Silencer Mouse Genome siRNA Library (#4391425), which consists of three unique, nonoverlapping, nonpooled siRNAs for each of 17,000 gene targets. siRNA reagents ([…]) were stamped into 384-well white flat-bottom microplates (Corning, 3570) using a Velocity11 VPrep liquid handling system (Agilent) integrated into a BioCel robotic platform (Agilent) in columns 1-22, leaving columns 23-24 empty for negative (Ambion, Negative control #1) and positive (mouse Casp4) controls, respectively. The median value of each plate's negative control column was used to normalize sample wells, and the positive control was used to assess transfection efficiency and assay performance.
Lipofectamine RNAiMAX Transfection Reagent ([…]; Invitrogen) was added in […] serum-free, antibiotic-free media to plate wells using a Thermo Scientific Matrix WellMate and Microplate Stacker. Plates were incubated for 45 min at room temperature to allow for the sufficient formation of siRNA-lipid complexes. Cells were seeded at a density of 1x10^4 cells per well in 20 microL media containing 20% (vol/vol) FBS without antibiotics. The final concentration of siRNA in each well was 100 nM. Cells were cultured for 48h at 37 degrees C in 5% CO2 before addition of […] of TLR ligand Pam3CSK4 for 5 hours. The medium was then removed, replaced with […] growth media and cell were transfected with […] of LipidA and TransIT-TKO (Mirus) for 24 hour. At the end of the LipidA treatment, […] of supernatant was transferred to a 384 Greiner Bio-one non-binding low volume plate and […] of IL-1a HTRF reagent (Cisbio, 62MIL1APEH) was added and incubated at room temperature overnight. The plates were read on an EnVision plate reader (PerkinElmer). Cell viability was measured by adding 20ul Cell Titer Glo to the original plate and running a luminescence read on the EnVision. The quantified IL-1a signal for each siRNA gene-targeted well was divided by the median of the negative control wells and multiplied by 100 to achieve a negative control normalized value for each well/siRNA. This normalized value was then used to generate a robust z-score by first taking the log of each value and then by subtracting the median and dividing by the […].
On the technique in general: In TR-FRET formats the signal depends on donor and acceptor labels being close together.
Turning to GAUGCCUUUUAUGGGUGCATT against Olfr61, the z-score was 0.0552 (inactive).
The result for GGACCAUAAGCACAUGAUUTT against Prl7c1 reads 0.668 (inactive).
As to GAUGGUCAUUGAUGUCCUUTT against Rps24, the z-score is -0.694 (inactive).
Consider CCACCUCAAGUCAAAGACUTT against Cggbp1, for which the z-score was -0.445 (inactive).
Next, GGCACGUUAUGAAGACCAGTT against Ttc6: 1.49 (inactive); CGUGAACGUAGAGUUUUCUTT against Fcrl5: 3.59 (active); GGAAUUCAUACCCUUGUUGTT against B3gnt5: -0.486 (inactive).
Next, CCUCCUGUACGAACACGCATT against Sars2: -0.118 (inactive); GCUGAUCCACGACUACUUGTT against Rab10os: 1.24 (inactive); GGUGAGAUGGUUCAACAUGTT against Olfr77: 1.7 (inactive).
Turning to GGAAUUCCAAUGUUACCAUTT against Meltf, the z-score is 3.35 (active).
The result for GGUGUGAUGGAGUUCUUAUTT against Ndufs1 reads -0.94 (inactive).
The result for GGGCGUGAUUUAUUUCUACTT against Mfsd6l reads 1.45 (inactive).
GGCAAUAACUGCUUUAUCUTT against Olfr509: the z-score was -0.68 (inactive).
The result for GGAGAUCGACCUGUCUAUGTT against Cep164 reads 0.988 (inactive).
As for CGGAUCCUACGGAAUUACGTT against Fpgs, the z-score was 0.99 (inactive).
Regarding GGUACUGGCAUGGUGACAATT against Mmp11, the z-score was -2.52 (active).
In the case of GGAGUUUACAGAAAUUAUCTT against Pecam1, the z-score was 0.214 (inactive).
Next, GGCCAGUGAGCAGCAUUAUTT against Krt222: 0.787 (inactive); GGAUGUGUCAGGAAAAUAGTT against Ctsm: -0.176 (inactive); GGGCAACCUGGUUACACAUTT against Zfp637: 1.25 (inactive).
In the case of GCUAGUCAUGCUACGGAAUTT against Aftph, the z-score was 0.601 (inactive).
Next, GCACGUGGAUCCUAACAAGTT against Exd1: -1.84 (inactive).
The result for CCUUGUAAGUGAGAUCCGATT against Olfr118 reads 1.38 (inactive); that for GGUCAUUCUCCAAGAACUATT against Ugp2, -0.844 (inactive); that for CCAACGAAGCCAAUAAAUGTT against Pmis2, -2.12 (active).
As for GGCUACAAAGAUGCAGACUTT against Pi4k2a, the z-score was 0.22 (inactive).
For the sequence UCAUAGCAGAGAUUAGAAUTT against Hsfy2, the z-score was -0.951 (inactive).
On to CGACUACCUGGAUAUCUACTT against Efna2, for which the z-score is -0.292 (inactive).
The result for GGUUAUAGACAAGAUCGAUTT against Comp reads 0.536 (inactive); that for GCUGUACCCGAAUGAGUUUTT against Mgat2, 2.54 (active).
Next, GCUCAAAUUGAGUCCUUAUTT against Ccdc122: -0.548 (inactive); “CGAAGCACAUAUCUUUGAUTT against Zfp41”: 0.444 (inactive).
With GCUUUGCAAUUCACAGGGATT against Scgb1b27, the z-score is -1.76 (inactive).
Next, GGACCUGCCCAAAUCUGAUTT against Fbxo40: 0.307 (inactive); GGACAUGAGGACUGUAUCATT against Clec4g: -3.2 (active).
As for CCUACGUGAACAUGACGGUTT against Agfg1, the z-score was 0.096 (inactive).
In the case of GGGAAAUCAGAUAAAGCCCTT against Myl12a, the z-score was 0.874 (inactive).
Take GGAUACAGAAGGUUUUCUUTT against Abcd4: the z-score was -0.137 (inactive).
Consider GGUCGGGAUUUAAUUUGUATT against Bbs9, for which the z-score was 0.978 (inactive).
With GGAAAGUGAAAGUUAGUUUTT against Cbx6, the z-score is 0.244 (inactive).
Next, CCGCUUUUGUCAAGUUUUCTT against Asap1: 2.65 (active); “GGCUCUGAGACACAUCUACTT against Cpt1b”: -0.562 (inactive).
Next, GGCUGUUAUCCAGAGAGAUTT against Nim1k: 0.177 (inactive).
Regarding GGAAGAUCCUCGAUAGUCATT against Rgs7, the z-score was 1.2 (inactive).
CGACAACCACUUCAACUAUTT against Chn2: the z-score is 1.34 (inactive).
Next, GCCUUGGCUGAAACUCUCATT against Cybb: 0.612 (inactive); GGUUUUAUUUGGGAUUAGCTT against Arfgap2: 0.327 (inactive); GCAAAACCAUUUCGAAACATT against Slc41a3: 0.363 (inactive).
Next, GGAUGAUGAAUGCAAUUAATT against Eed: -0.882 (inactive); GGCGAAAAAGAACUUCUCCTT against Prrx1: -2.17 (active).
Next, GGCCCUCUCCAAGUCUAUATT against Pex7: 0.7 (inactive).
As for GGACUUCAGUGAGGAUCAATT against Scg5, the z-score is 0.866 (inactive).
Next, GGAGCCCAGGAAGAUGACATT against Cyp2c54: -3.15 (active).
For the sequence GGCAGAGUUUGAAAAGAUCTT against Parp16, the z-score was -1.42 (inactive).
Regarding GGAGACCCUGGUGAGAAGATT against Emid1, the z-score is 0.26 (inactive).
As for GCUGAAUGGAAGGAAGUUGTT against Wdr83os, the z-score was -1.32 (inactive).
The result for CGAGUUCAUCAAAAAGGAATT against Kansl1l reads 0.708 (inactive).
Next, GGGAUACUACUUUCUAACATT against Rspo3: 1.29 (inactive); GGAACUGAUAUCAUGUACATT against Slc25a5: 2.15 (active); CAUUGUCAUUCUGCUGGCATT against Olfr1249: -0.0752 (inactive).
For CGGCACCAGUGUUCUAUUGTT against Ddi2, the z-score is 1.91 (inactive).
For the sequence CCAAUGACUUCUGGUUAGATT against Tdpoz1, the z-score is 0.665 (inactive).
The result for GGAACAACAUUGUUCUAAATT against Fstl5 reads 0.759 (inactive).
In the case of GGAAAGCUCUCAAUACCUGTT against Olfr633, the z-score is -0.688 (inactive).
As for CGACCUACUUGGGAUGAUGTT against Pea15b, the z-score is 0.683 (inactive).
With GUGCAUGCAGUGUUGUUUUTT against Magea5, the z-score was 0.711 (inactive).
In the case of GGAUUCUGAACACUUUUUCTT against Pot1a, the z-score was -2.02 (active).
Next, GGAGCAACUAAUGAAGAAATT against Dnajc22: -0.064 (inactive); GGAAAUUGUGGACAUGAUCTT against Sult1c1: -3.27 (active).
The result for GGCAUUUAUUAUCAGGCUGTT against Pes1 reads 0.665 (inactive); that for CCAAUUUUCAAGAUCGGUCTT against Pakap, 0.347 (inactive); that for GGAAUUUUAUGCCAAGAAUTT against Hip1r, -3.89 (active).
The result for GGAAGUUCGUGGAAGGCAATT against Pck1 reads 0.188 (inactive); that for GCAACUUACUUGAUCUGAATT against Ap2b1, -0.292 (inactive).
In the case of GGCCGUUCAUUUCCUCAUCTT against Galr2, the z-score is -0.359 (inactive).
As to GCUCAUAAUUUUGACAGCUTT against Cyp51, the z-score was 0.168 (inactive).
Next, AGUCUCCAAAUGCAUUUAATT against Serpinb9g: -2.5 (active); GCUCAGAAAUCGGCUCAGATT against Ssbp2: -1.66 (inactive); GGGCAAGAAAGGUGUUUUGTT against Prdx5: 0.432 (inactive).
The result for GGUGACCAAAAAAGCUUUATT against Pax9 reads 1.37 (inactive); that for GGACAAAACCAUCUCCUUCTT against Olfr17, 0.324 (inactive).
With CCCAGUUGCUGUUCUUGACTT against Defb40, the z-score was 0.553 (inactive).
Next, CCUGUAAGGUCUCUAGCAUTT against Exosc1: 1.53 (inactive).
Next, GGAGGGACACAGAGAUUACTT against Auh: 5.05 (active); GGAAAAAUUGAAGUUGAUCTT against Iqcj: -1.35 (inactive).
As to GCUUUUCAGUCUCAUAGUGTT against Huwe1, the z-score was 0.468 (inactive).
Next, GGAUAUGUCGGAAAAAGCCTT against Cfh: 0.271 (inactive).
The result for GGAUUUGUAGUUCAUCUCATT against Olfr77 reads 0.0834 (inactive); that for “GGAUAACUACAGGAAUAAGTT against Spam1”, -0.701 (inactive); that for “GGAGCUCCUGAACAGGAUCTT against Gpr26”, 2.13 (active).
Next, GCUAGAAAUAAGGCUGCACTT against Plekhg6: -1.2 (inactive); GCUGGGAGUAAAAUUGACUTT against Cenpj: -0.65 (inactive).
Regarding GGAAGAAGCCUUUUGAGUGTT against Peg3, the z-score is 1.39 (inactive).
In the case of GCCAUCUUCGGUCAACUCUTT against Olfr969, the z-score is -2.87 (active).
In the case of CCCAGUUGCUAUGCUUGACTT against Defb37, the z-score is 1.68 (inactive).
Next, CGCGCUUCUACUUUUUUUATT against Nkx2-1: 0.406 (inactive); GCACAUUCAUAGGAGUACCTT against Vmn1r237: 0.371 (inactive).
Turning to GGCGUAUGCAGAAUUCUACTT against Cox6c, the z-score was -0.0709 (inactive).
For the sequence GGUAUAUGGUGGGAACUUUTT against Bnipl, the z-score is 2.04 (active).
Regarding GGGACAAAGAGAUACACAUTT against 9530056K15Rik, the z-score was 1.11 (inactive).
With CCUCAAAAUGGCUAUGGACTT against 1520401A03Rik, the z-score was 0.587 (inactive).
Next, GGUAUACUAACUUUUAAGGTT against Fmo1: -0.228 (inactive); “GGACUUGGGUCAUUGUGAGTT against Grpel1”: -0.93 (inactive).
The result for GGAACACAAAGGUAAGAAATT against Raf1 reads 0.0798 (inactive); that for CGACAGAGGAAAACAUAAATT against St13, -2.55 (active).
The result for GGAGUCCUCUAAUGUAAAUTT against Elovl4 reads 0.0471 (inactive).

The record behind these values is PubChem BioAssay AID1508600 (Functional Genomics Laboratory (NCATS/FGL), 2020).
